Screening data: PubChem BioAssay, National Center for Advancing Translational Sciences (NCATS)
BAZ2B inh – qHTS Assay for Inhibitors of BAZ2B | Potency, µM (titrated, usually from 114 µM), for inactives: at the top dose activity change, negative = inhibition, usual class: inhibitors | AlphaScreen BAZ2B-H3K14Ac peptide displacement | Bromodomain adjacent to zinc finger domain protein 2B (Homo sapiens), Q9UIF8 | actives 4.4% (n = 360,000); also: % is scaled to controls: 0 for no effect and ±100 for the full control effect; nearly all actives have a fitted effect of over 60% in size
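AlphaScreen luminescence quantifies BAZ2B engagement of H3K14Ac peptide; the protein and biotinylated peptide are both at 50 nM final, buffer PBS pH 7.4 with 0.01% Tween-20, all steps at room temperature.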
G9a inh – qHTS Assay for Inhibitors of Histone Lysine Methyltransferase G9a; Histone-lysine N-methyltransferase EHMT2 (Homo sapiens), Q96KQ7; G9a H3K9 monomethylation, AlphaScreen, 2 h; Potency, µM (top dose mostly 102 µM), without a hit: at the highest dose activity, negative = inhibition, actives largely listed as inhibitors; actives 8.8% (n = 350,000); also: % is scaled to controls: 0 for no effect and ±100 for the full control effect; nearly all actives have a fitted effect of over 75% in size
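Quantitative HTS format: methyltransferase activity on a biotin-tagged H3K9 peptide is measured by AlphaScreen, using a rabbit anti-monomethyl-H3K9 antibody with streptavidin donor and anti-IgG acceptor beads. Final levels are 20 nM enzyme, 500 nM peptide, 20 uM SAM; 2 h RT.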
JMJD2A Tudor inh – qHTS Assay for Inhibitors of JMJD2A-Tudor Domain; AlphaScreen JMJD2A-Tudor / H3K4me3 peptide binding; Potency, µM (doses to about 114 µM), for inactives: at the top dose activity change, negative = inhibition, hits mostly inhibitors; actives 4.4% (n = 390,000); AID 504339, 2011; also: % is scaled to controls: 0 for no effect and ±100 for the full control effect; nearly all actives have a fitted effect of over 50% in size
GLS inhibitor – qHTS for Inhibitors of Glutaminase (GLS); Glutaminase kidney isoform, mitochondrial (Homo sapiens), O94925; GLS enzymatic activity, qHTS titration; Potency, µM (series often up to 45.5 µM), inactives show top-dose activity change, negative = inhibition, hits mostly inhibitors; actives 0.21% (n = 410,000); AID 624170, 2012; also: % is scaled to controls: 0 for no effect and ±100 for the full control effect
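Glutamate formation by hKGA was monitored fluorometrically using coupled glutamate oxidase, HRP and Amplex Red. Substrate was added as 1 mM L-glutamine solution; incubation was 30 min at RT after an initial read.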
L3MBTL1 inh – qHTS Assay for the Inhibitors of L3MBTL1; actives 0.66% (n = 230,000); AlphaScreen L3MBTL1–H3K9me1 peptide binding; Potency, µM (top dose mostly 57.1 µM), without a hit: top-dose activity, negative = inhibition, most hits filed as inhibitors; also: % is scaled to controls: 0 for no effect and ±100 for the full control effect; nearly all actives have a fitted effect of over 60% in size
Target sequence (Q9Y468 whole entry, looked up): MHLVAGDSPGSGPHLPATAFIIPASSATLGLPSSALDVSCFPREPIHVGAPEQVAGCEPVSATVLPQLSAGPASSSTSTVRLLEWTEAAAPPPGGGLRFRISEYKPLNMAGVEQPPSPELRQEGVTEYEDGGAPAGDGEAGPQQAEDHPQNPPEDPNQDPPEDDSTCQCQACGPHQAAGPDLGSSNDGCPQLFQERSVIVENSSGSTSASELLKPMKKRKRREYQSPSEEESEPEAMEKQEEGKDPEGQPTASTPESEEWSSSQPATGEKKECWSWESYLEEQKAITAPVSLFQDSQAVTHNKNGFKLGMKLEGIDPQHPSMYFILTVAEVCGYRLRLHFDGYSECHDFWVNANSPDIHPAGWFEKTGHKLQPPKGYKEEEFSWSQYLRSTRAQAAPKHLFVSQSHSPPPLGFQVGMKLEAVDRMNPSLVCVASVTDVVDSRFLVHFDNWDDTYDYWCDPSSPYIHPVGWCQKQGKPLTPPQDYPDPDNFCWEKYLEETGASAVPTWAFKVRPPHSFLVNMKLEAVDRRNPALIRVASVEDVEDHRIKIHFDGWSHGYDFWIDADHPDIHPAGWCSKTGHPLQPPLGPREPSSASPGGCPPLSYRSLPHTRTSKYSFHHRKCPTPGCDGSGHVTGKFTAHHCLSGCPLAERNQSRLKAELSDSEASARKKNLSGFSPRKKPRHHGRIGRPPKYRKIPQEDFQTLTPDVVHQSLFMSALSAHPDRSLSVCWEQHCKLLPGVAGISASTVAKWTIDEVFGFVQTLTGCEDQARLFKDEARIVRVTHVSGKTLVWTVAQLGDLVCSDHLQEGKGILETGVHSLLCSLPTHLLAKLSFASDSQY
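AlphaScreen proximity signal between nickel-chelate acceptor and streptavidin donor beads (final 10 ug/mL) reports binding of 50 nM L3MBTL1 to 75 nM biotin-H3 K9me1 peptide; complex incubated with compounds 30 min at room temperature; cefsulodin titration as control.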
HP1b binding inh – HTS for Inhibitors of HP1-beta Chromodomain Interactions with Methylated Histone Tails. Potency, µM (titrated, usually from 114 µM), for inactives: top-dose activity change, negative = inhibition, actives largely listed as inhibitors. actives 0.56% (n = 390,000). AlphaScreen HP1-beta / biotin-H3K9me3 peptide binding. AID 540317, 2011; also: nearly all actives have a fitted effect of over 70% in size
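Compound inhibition of the preformed complex between 50 nM HP1-beta and 50 nM biotinylated H3K9me3 peptide was read by AlphaScreen. Buffer was PBS pH 7.4 with 0.01% Tween-20. Incubations ran 30 min at room temperature, with 10 ug/mL donor/acceptor beads.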
An asterisk follows results filed as active; u = inconclusive; x = no result shown; [ ] = remark or other dose. An excerpt weighted towards active compounds, which were near 10% of everything screened. Calls follow the shape of the dose curve; as a rule, active = well fitted curve in the direction sought with a large enough effect; inconclusive = small, poorly fitted or top-dose-only effect, or another doubt; inactive = no such curve, though single readings can be large; an effect the other way counts as inactive or inconclusive. Potency is read from the fitted curve at half-maximal effect.

SMILES | BAZ2B inh | G9a inh | JMJD2A Tudor inh | GLS inhibitor | L3MBTL1 inh | HP1b binding inh
c1ccc(Nc2ccc(Nc3ccccc3)cc2)cc1 | 28.2µM* | 9.8%[0.501 µM] | 20µM* | 20.8% | u | u
NC(=NCc1ccc(Cl)cc1)SCCCc1cnc[nH]1 | x | 46.4%[59 µM] | x | x | x | x
O=C1CN=C(c2ccccc2)c2cc(Cl)ccc2N1Cc1ccc(Cl)cc1 | -1.7% | -9.7%[59 µM] | -17.2% | -15.0% | x | 7.9%
Cc1cc(C)nc(N/N=C/C2=C(O)CC(c3ccccc3)CC2=O)n1 (stereo not drawn) | 22.4µM* | -13.2% | x | x | x | x
NNc1n[nH]c(=S)n1N | u | 25.1µM* | -9.7% | 12.2% | x | 52.6%
CCCCN1CCS(=O)(=O)N(Cc2ccccc2Br)CC(C(=O)OC)C1 (stereo not drawn) | x | x | -10.8% | 8.7% | 0.1% | 96.5%
Cc1ccc(NC(=O)Cn2c(=O)cc(-c3ccccc3)c3c(C)nn(C)c32)c(Cl)c1 | 0.5% | 7.2%[59 µM] | -19.3% | 2.2% | x | 49.7%
Cc1ccc(-c2nnc(C)c(N3CCCC3)n2)cc1 | -0.3% | 6.4% | 16.5% | 0.0% | -11.3% | 50.7%
Nc1c2c(nc3sc4c(c13)CCCC4)CCCC2 | -11.1% | x | -8.3% | 0.0% | -6.7% | 17.0%
O=c1c2ccccc2nc(/C=C/c2ccccc2F)n1-c1cccc(O)c1 | -19.8% | -17.9%[59 µM] | -19.0% | -2.1% | x | 15.8%
N#CC(C#N)=Cc1ccc(C=C(C#N)C#N)cc1 | -22.7% | 50.1µM* | -14.4% | 1.0% | -10.1% | 26.2%
Cc1cccc(N=Nc2ccc(N(C)C)cc2)c1 | 7.08µM* | 8.91µM* | 14.1µM* | 50.5% | x | 11.2µM*
O=C(Nc1cccc2ncccc12)c1ccccc1Cl | u | 79.4µM* | -10.0% | 1.7% | -8.3% | 2.1%
O=c1[nH]c(=S)n(Cc2ccco2)c(O)c1C=NCc1cccs1 | 5.01µM* | 3.55µM* | u | 14.8% | x | u
C=CCC1(C(C)CCC)C(=O)N=C(S)NC1=O (stereo not drawn) | x | 3.1%[59 µM] | x | -27.9% | x | x
O=C1C2CCN(CC2)C1Cc1ccccc1O (stereo not drawn) | 5.3% | 9.1% | -5.2% | 50.1% | -1.3% | 22.7%
COc1cc(N2CCOCC2)ccc1/C=C1\C(=O)NC(=O)N(Cc2cccs2)C1=O | 0.8% | 31.6µM* | -18.6% | 63.2% | x | 19.9%
COc1ccc(CN2C(=O)NC(=O)/C(=C\c3cccc(OC)c3OC)C2=O)cc1 | u | u | 56.2µM* | -7.9% | x | 11.1%
Cc1cccc(Cc2cnc(NC(=O)c3ccc4c(c3)CC(c3ccccc3)OC4=O)s2)c1 (stereo not drawn) | 0.5% | 6.3%[59 µM] | 6.9% | -5.2% | x | 61.6%
O=C(Oc1ccccc1)N1CCC2(CCCN(C(c3ccccc3)c3ccccc3)C2)CC1 | x | -12.0%[12.7 µM] | x | x | x | x
